# Reference: the supplement of paper PMC4466140
# B1: unnamed (peptide)
# chain: NPLPKEPRLPKRKVA
# B2: unnamed (peptide)
# chain: PPLPRAPPVPPATFE
# B3: unnamed (peptide)
# chain: QTMRQAPKRPDADVA
# Target: AgAbp1
# Experiment: SPOT peptide array binding signal intensity (averaged, normalized) (arbitrary units (background-subtracted, floor 0; scale differs between SH3 domains)); higher = stronger binding of the SH3 domain to the peptide
# Method in brief: (§1)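 The binding signal is the normalized, background-subtracted spot intensity averaged over replicates; its arbitrary units differ between domains. It was obtained by incubating 10 μg/ml GST-fused SH3 domains from four yeast species overnight at 4°C in TBS-based blocking buffer on cellulose membranes with synthetic 15-mer peptides, cysteines replaced by serines, then detecting with anti-GST antibody, HRP anti-mouse secondary and luminol.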
row,Binder,SPOT peptide array binding signal intensity
1,B1,16
2,B2,16
3,B3,17

# Target: AgBbc1
# Experiment: as above
# Method in brief: as §1
row,Binder,SPOT peptide array binding signal intensity
1,B1,254
2,B2,0.5
3,B3,170

# Target: AgBem1-D1
# Experiment: as above
# Method in brief: as §1
row,Binder,SPOT peptide array binding signal intensity
1,B1,66.5
2,B2,40.5
3,B3,369

# Target: AgBzz1-D1
# Experiment: as above
# Method in brief: as §1
row,Binder,SPOT peptide array binding signal intensity
1,B1,48
2,B2,18
3,B3,11

# Target: AgBzz1-D2
# Experiment: as above
# Method in brief: as §1
row,Binder,SPOT peptide array binding signal intensity
1,B1,78.5
2,B2,≤ 0
3,B3,10

# Target: AgCyk3
# Experiment: as above
# Method in brief: as §1
row,Binder,SPOT peptide array binding signal intensity
1,B1,1
2,B2,0.5
3,B3,≤ 0

# Target: AgFus1
# Experiment: as above
# Method in brief: as §1
row,Binder,SPOT peptide array binding signal intensity
1,B1,20
2,B2,≤ 0
3,B3,728

# Target: AgHof1
# Experiment: as above
# Method in brief: as §1
row,Binder,SPOT peptide array binding signal intensity
1,B1,28
2,B2,43.2
3,B3,9

# Target: AgHse1
# Experiment: as above
# Method in brief: as §1
row,Binder,SPOT peptide array binding signal intensity
1,B1,134
2,B2,15
3,B3,132

# Target: AgLsb1
# Experiment: as above
# Method in brief: as §1
row,Binder,SPOT peptide array binding signal intensity
1,B1,3.25
2,B2,17.2
3,B3,48.8

# Target: AgLsb4
# Experiment: as above
# Method in brief: as §1
row,Binder,SPOT peptide array binding signal intensity
1,B1,2040
2,B2,≤ 0
3,B3,36

# Target: AgMyo5
# Experiment: as above
# Method in brief: as §1
row,Binder,SPOT peptide array binding signal intensity
1,B1,≤ 0
2,B2,434
3,B3,18.8

# Target: AgNbp2
# Experiment: as above
# Method in brief: as §1
row,Binder,SPOT peptide array binding signal intensity
1,B1,25
2,B2,107
3,B3,2740

# Target: AgRvs167
# Experiment: as above
# Method in brief: as §1
row,Binder,SPOT peptide array binding signal intensity
1,B1,23
2,B2,≤ 0
3,B3,20.3

# Target: AgSho1
# Experiment: as above
# Method in brief: as §1
row,Binder,SPOT peptide array binding signal intensity
1,B1,37
2,B2,6
3,B3,684

# Target: AgSla1-D1-D2
# Experiment: as above
# Method in brief: as §1
row,Binder,SPOT peptide array binding signal intensity
1,B1,28
2,B2,5
3,B3,9

# Target: AgSla1-D3
# Experiment: as above
# Method in brief: as §1
row,Binder,SPOT peptide array binding signal intensity
1,B1,9
2,B2,≤ 0
3,B3,14.8

# Target: CaAbp1-D1
# Experiment: as above
# Method in brief: as §1
row,Binder,SPOT peptide array binding signal intensity
1,B1,655
2,B2,21.5
3,B3,144

# Target: CaAbp1-D2
# Experiment: as above
# Method in brief: as §1
row,Binder,SPOT peptide array binding signal intensity
1,B1,376
2,B2,20
3,B3,292

# Target: CaBbc1
# Experiment: as above
# Method in brief: as §1
row,Binder,SPOT peptide array binding signal intensity
1,B1,1010
2,B2,79.2
3,B3,942

# Target: CaBem1-D1
# Experiment: as above
# Method in brief: as §1
row,Binder,SPOT peptide array binding signal intensity
1,B1,30
2,B2,23
3,B3,565

# Target: CaBzz1-D1
# Experiment: as above
# Method in brief: as §1
row,Binder,SPOT peptide array binding signal intensity
1,B1,122
2,B2,243
3,B3,458

# Target: CaBzz1-D2
# Experiment: as above
# Method in brief: as §1
row,Binder,SPOT peptide array binding signal intensity
1,B1,95.5
2,B2,39.5
3,B3,286

# Target: CaCyk3
# Experiment: as above
# Method in brief: as §1
row,Binder,SPOT peptide array binding signal intensity
1,B1,6.5
2,B2,1.5
3,B3,35

# Target: CaFus1
# Experiment: as above
# Method in brief: as §1
row,Binder,SPOT peptide array binding signal intensity
1,B1,190
2,B2,47
3,B3,1110

# Target: CaHof1
# Experiment: as above
# Method in brief: as §1
row,Binder,SPOT peptide array binding signal intensity
1,B1,2
2,B2,1.5
3,B3,1

# Target: CaHse1
# Experiment: as above
# Method in brief: as §1
row,Binder,SPOT peptide array binding signal intensity
1,B1,10.8
2,B2,≤ 0
3,B3,146

# Target: CaLsb1
# Experiment: as above
# Method in brief: as §1
row,Binder,SPOT peptide array binding signal intensity
1,B1,4
2,B2,≤ 0
3,B3,18.2

# Target: CaLsb4
# Experiment: as above
# Method in brief: as §1
row,Binder,SPOT peptide array binding signal intensity
1,B1,3890
2,B2,≤ 0
3,B3,910

# Target: CaMyo5
# Experiment: as above
# Method in brief: as §1
row,Binder,SPOT peptide array binding signal intensity
1,B1,4
2,B2,104
3,B3,56.2

# Target: CaNbp2
# Experiment: as above
# Method in brief: as §1
row,Binder,SPOT peptide array binding signal intensity
1,B1,112
2,B2,1100
3,B3,1450

# Target: CaRvs167
# Experiment: as above
# Method in brief: as §1
row,Binder,SPOT peptide array binding signal intensity
1,B1,303
2,B2,≤ 0
3,B3,163

# Target: CaRvs167-3
# Experiment: as above
# Method in brief: as §1
row,Binder,SPOT peptide array binding signal intensity
1,B1,4.5
2,B2,≤ 0
3,B3,0.75

# Target: CaSho1
# Experiment: as above
# Method in brief: as §1
row,Binder,SPOT peptide array binding signal intensity
1,B1,60
2,B2,14
3,B3,1860

# Target: CaSla1-D1-D2
# Experiment: as above
# Method in brief: as §1
row,Binder,SPOT peptide array binding signal intensity
1,B1,1220
2,B2,2
3,B3,553

# Target: CaSla1-D3
# Experiment: as above
# Method in brief: as §1
row,Binder,SPOT peptide array binding signal intensity
1,B1,6
2,B2,1
3,B3,650

# Target: ScAbp1
# Experiment: as above
# Method in brief: as §1
row,Binder,SPOT peptide array binding signal intensity
1,B1,147
2,B2,4.5
3,B3,7

# Target: ScBbc1
# Experiment: as above
# Method in brief: as §1
row,Binder,SPOT peptide array binding signal intensity
1,B1,168
2,B2,≤ 0
3,B3,68.5

# Target: ScBem1-D1
# Experiment: as above
# Method in brief: as §1
row,Binder,SPOT peptide array binding signal intensity
1,B1,12.5
2,B2,≤ 0
3,B3,1

# Target: ScBzz1-D1
# Experiment: as above
# Method in brief: as §1
row,Binder,SPOT peptide array binding signal intensity
1,B1,81
2,B2,4.5
3,B3,6

# Target: ScBzz1-D2
# Experiment: as above
# Method in brief: as §1
row,Binder,SPOT peptide array binding signal intensity
1,B1,56.5
2,B2,≤ 0
3,B3,27

# Target: ScCyk3
# Experiment: as above
# Method in brief: as §1
row,Binder,SPOT peptide array binding signal intensity
1,B1,3
2,B2,≤ 0
3,B3,4

# Target: ScFus1
# Experiment: as above
# Method in brief: as §1
row,Binder,SPOT peptide array binding signal intensity
1,B1,42
2,B2,11
3,B3,1110

# Target: ScHof1
# Experiment: as above
# Method in brief: as §1
row,Binder,SPOT peptide array binding signal intensity
1,B1,1.25
2,B2,241
3,B3,0.5

# Target: ScHse1
# Experiment: as above
# Method in brief: as §1
row,Binder,SPOT peptide array binding signal intensity
1,B1,337
2,B2,≤ 0
3,B3,84.5

# Target: ScLsb1
# Experiment: as above
# Method in brief: as §1
row,Binder,SPOT peptide array binding signal intensity
1,B1,29.5
2,B2,1
3,B3,78

# Target: ScLsb2
# Experiment: as above
# Method in brief: as §1
row,Binder,SPOT peptide array binding signal intensity
1,B1,≤ 0
2,B2,11
3,B3,29.5

# Target: ScLsb3
# Experiment: as above
# Method in brief: as §1
row,Binder,SPOT peptide array binding signal intensity
1,B1,3820
2,B2,84
3,B3,961

# Target: ScLsb4
# Experiment: as above
# Method in brief: as §1
row,Binder,SPOT peptide array binding signal intensity
1,B1,1350
2,B2,≤ 0
3,B3,524

# Target: ScMyo3
# Experiment: as above
# Method in brief: as §1
row,Binder,SPOT peptide array binding signal intensity
1,B1,≤ 0
2,B2,1100
3,B3,227

# Target: ScMyo5
# Experiment: as above
# Method in brief: as §1
row,Binder,SPOT peptide array binding signal intensity
1,B1,≤ 0
2,B2,463
3,B3,47.5

# Target: ScNbp2
# Experiment: as above
# Method in brief: as §1
row,Binder,SPOT peptide array binding signal intensity
1,B1,41
2,B2,200
3,B3,3190

# Target: ScPex13
# Experiment: as above
# Method in brief: as §1
row,Binder,SPOT peptide array binding signal intensity
1,B1,58.2
2,B2,95
3,B3,766

# Target: ScRvs167
# Experiment: as above
# Method in brief: as §1
row,Binder,SPOT peptide array binding signal intensity
1,B1,1460
2,B2,33.5
3,B3,136

# Target: ScSho1
# Experiment: as above
# Method in brief: as §1
row,Binder,SPOT peptide array binding signal intensity
1,B1,286
2,B2,81
3,B3,930

# Target: ScSla1-D1-D2
# Experiment: as above
# Method in brief: as §1
row,Binder,SPOT peptide array binding signal intensity
1,B1,546
2,B2,≤ 0
3,B3,690

# Target: ScSla1-D3
# Experiment: as above
# Method in brief: as §1
row,Binder,SPOT peptide array binding signal intensity
1,B1,4.5
2,B2,≤ 0
3,B3,700

# Target: SpAbp1-D1
# Experiment: as above
# Method in brief: as §1
row,Binder,SPOT peptide array binding signal intensity
1,B1,86
2,B2,7
3,B3,66

# Target: SpBbc1
# Experiment: as above
# Method in brief: as §1
row,Binder,SPOT peptide array binding signal intensity
1,B1,4.25
2,B2,1
3,B3,42.5

# Target: SpBzz1-D1
# Experiment: as above
# Method in brief: as §1
row,Binder,SPOT peptide array binding signal intensity
1,B1,356
2,B2,566
3,B3,188

# Target: SpBzz1-D2
# Experiment: as above
# Method in brief: as §1
row,Binder,SPOT peptide array binding signal intensity
1,B2,23.2
2,B3,512

# Target: SpCyk3
# Experiment: as above
# Method in brief: as §1
row,Binder,SPOT peptide array binding signal intensity
1,B2,≤ 0
2,B3,3

# Target: SpHof1
# Experiment: as above
# Method in brief: as §1
row,Binder,SPOT peptide array binding signal intensity
1,B2,1
2,B3,51.5

# Target: SpHof1-2
# Experiment: as above
# Method in brief: as §1
row,Binder,SPOT peptide array binding signal intensity
1,B2,707
2,B3,27.5

# Target: SpHof1-3
# Experiment: as above
# Method in brief: as §1
row,Binder,SPOT peptide array binding signal intensity
1,B2,125
2,B3,32.8

# Target: SpHse1
# Experiment: as above
# Method in brief: as §1
row,Binder,SPOT peptide array binding signal intensity
1,B2,30.8
2,B3,240

# Target: SpLsb1
# Experiment: as above
# Method in brief: as §1
row,Binder,SPOT peptide array binding signal intensity
1,B2,1.75
2,B3,34

# Target: SpLsb4
# Experiment: as above
# Method in brief: as §1
row,Binder,SPOT peptide array binding signal intensity
1,B2,≤ 0
2,B3,990

# Target: SpMyo1
# Experiment: as above
# Method in brief: as §1
row,Binder,SPOT peptide array binding signal intensity
1,B2,422
2,B3,229

# Target: SpNbp2
# Experiment: as above
# Method in brief: as §1
row,Binder,SPOT peptide array binding signal intensity
1,B2,17
2,B3,847

# Target: SpPex13
# Experiment: as above
# Method in brief: as §1
row,Binder,SPOT peptide array binding signal intensity
1,B2,≤ 0
2,B3,35

# Target: SpRvs167
# Experiment: as above
# Method in brief: as §1
row,Binder,SPOT peptide array binding signal intensity
1,B2,88
2,B3,188

# Target: SpSla1-D1-D2
# Experiment: as above
# Method in brief: as §1
row,Binder,SPOT peptide array binding signal intensity
1,B2,3
2,B3,11

# Target: SpSla1-D3
# Experiment: as above
# Method in brief: as §1
row,Binder,SPOT peptide array binding signal intensity
1,B2,≤ 0
2,B3,491
